Results reported in PubChem BioAssay AID1159580 (chemical genetic matrix, 2015).
The whole screen tested about 5,500 compounds, of which about 2,000 (36%) were called active. About 18% were inconclusive and are not listed. No stated cut-off is given here; in the data, active means normalized growth mostly below about 0.91 (no sharp cut-off); inconclusive means no clear call, values can overlap the other calls; inactive means mostly above about 0.92. The list shows a part of the results.

Test: chemical genetic growth profiling, strain panel (AID 1159580);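 further: tested at 20 µM; growth read once vehicle control cultures reached saturation at 30 °C; 1 = growth at the plate median or of vehicle wells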
Conditions: S. cerevisiae deletion strains, growth OD

Measured: normalized growth

C=C(C)[C@H]1CN[C@H](C(=O)O)[C@H]1CC(=O)O
inactive: locus YAL040C, strain CLN3, stronger effect = lower value 1.02 | locus YCL061C, strain MRC1 (second series), stronger effect = lower value 1 | locus YDR363W, strain ESC2, stronger effect = lower value 1.03 | locus YER002W, strain NOP16, stronger effect = lower value 1.01 | locus YMR307W, strain GAS1, stronger effect = lower value 1 | locus YNL128W, strain TEP1, stronger effect = lower value 1 | locus YNL175C, strain NOP13, stronger effect = lower value 1.02 | locus YNL197C, strain WHI3, stronger effect = lower value 1.02 | locus YNL224C, strain SQS1, stronger effect = lower value 1 | locus YOR083W, strain WHI5 (second series), stronger effect = lower value 1.03
